# Laboratory results published in PubChem BioAssay (NCI).
# Several values for one entry are separate records, joined by “and”; a condition that tells them apart may be missing. Equal values may be shown once. This is part of a sample that, as a whole, favours compounds with a hit. Of some 83,000 tested, about 20% had one in any assay.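 For each line, cells grew in 96-well plates with the test compound present at a single concentration for 48 hours.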 A number with no mark means an inactive call. Activity calls are given as the source filed them. Rule for the calls: active = growth percent below 10; inactive = the rest.
# Columns and labels:
# Experiment in all cases: NCI-60 one-dose screen, 48 h (100 = growth as untreated, 0 = no growth, -100 = all killed)
# HCT-15 colon = conditions: 10 µM unless noted
# HT29 colon = conditions: 10 µM unless noted
# SNB-75 CNS = conditions: 10 µM unless noted
# SNB-19 CNS = conditions: 10 µM unless noted
# U251 CNS = conditions: 10 µM unless noted
# PC-3 prostate = conditions: 10 µM unless noted
# SK-MEL-5 melanoma = conditions: 10 µM unless noted
# UACC-62 melanoma = test system: UACC-62 melanoma
# LOX IMVI melanoma = conditions: 10 µM unless noted
# SK-MEL-28 melanoma = conditions: 10 µM unless noted
# SK-MEL-2 melanoma = conditions: 10 µM unless noted
# SN12C renal = conditions: 10 µM unless noted
# UO-31 renal = conditions: 10 µM unless noted
# TK-10 renal = test system: TK-10 renal
# CCRF-CEM leukemia = conditions: 10 µM
# MOLT-4 leukemia = conditions: 10 µM unless noted
# ACHN renal = conditions: 10 µM unless noted
# CAKI-1 renal = conditions: 10 µM unless noted
# A498 renal = conditions: 10 µM unless noted
# EKVX NSCLC = conditions: 10 µM
compound,measurement,setting,value
CCOC(=O)c1c(C)cc(=O)oc1C,growth,HCT-15 colon,102%
same,growth,HT29 colon,103%
same,growth,SNB-75 CNS,94%
same,growth,SNB-19 CNS,96.2%
same,growth,U251 CNS,98.3%
same,growth,PC-3 prostate,92%
same,growth,SK-MEL-5 melanoma,106%
same,growth,UACC-62 melanoma; 10 µM unless noted,95.3%
same,growth,LOX IMVI melanoma,105%
same,growth,SK-MEL-28 melanoma,115%
same,growth,SK-MEL-2 melanoma,125%
same,growth,SN12C renal,98.6%
same,growth,UO-31 renal,88.9%
same,growth,TK-10 renal; 10 µM unless noted,121%
same,growth,CCRF-CEM leukemia,100%
same,growth,MOLT-4 leukemia,101%
Cc1ccc(S(=O)(=O)c2ccccc2)cc1,growth,HCT-15 colon,30.5%
same,growth,HT29 colon,6.22% (active)
same,growth,SNB-75 CNS,-19.3% (active)
same,growth,SNB-19 CNS,43.4%
same,growth,U251 CNS,17.2%
same,growth,PC-3 prostate,30.7%
same,growth,SK-MEL-5 melanoma,23.7%
same,growth,UACC-62 melanoma; 10 µM unless noted,63.4%
same,growth,LOX IMVI melanoma,21%
same,growth,SK-MEL-28 melanoma,59.6%
same,growth,SK-MEL-2 melanoma,38.6%
same,growth,SN12C renal,50.4%
same,growth,TK-10 renal; 10 µM unless noted,51.6%
same,growth,ACHN renal,56%
same,growth,CAKI-1 renal,25.4%
same,growth,A498 renal,28%
same,growth,CCRF-CEM leukemia,11.5%
same,growth,MOLT-4 leukemia,32.5%
O=C1c2c(O)ccc(O)c2C(=O)c2c(NCCNCCO)ccc(NCCNCCO)c21,growth,HCT-15 colon,-14.2% (active) and 3.08% (active)
same,growth,HT29 colon,-59.8% (active) and -43.2% (active)
same,growth,SNB-75 CNS,-90.4% (active)
same,growth,SNB-19 CNS,-40.6% (active) and -58.3% (active)
same,growth,U251 CNS,-67% (active) and -99.7% (active)
same,growth,PC-3 prostate,-28% (active) and -55.3% (active)
same,growth,SK-MEL-5 melanoma,-100% (active)
same,growth,UACC-62 melanoma; 10 µM unless noted,-91.9% (active) and -86.7% (active)
same,growth,LOX IMVI melanoma,-66.4% (active) and -76.2% (active)
same,growth,SK-MEL-2 melanoma,-87.6% (active) and -70.5% (active)
same,growth,EKVX NSCLC,-17.7% (active) and -29.5% (active)
same,growth,SN12C renal,-45.7% (active) and -49.7% (active)
same,growth,UO-31 renal,-63.5% (active) and -53.9% (active)
same,growth,TK-10 renal; 10 µM unless noted,-35% (active) and -7% (active)
same,growth,ACHN renal,-52.9% (active) and -45.2% (active)
same,growth,CAKI-1 renal,-17.2% (active) and -31% (active)
same,growth,A498 renal,-80.1% (active)
same,growth,CCRF-CEM leukemia,-24.9% (active) and -30.9% (active)
same,growth,MOLT-4 leukemia,2.98% (active) and -18.1% (active)
COc1ccc2cc1Oc1ccc(cc1)C[C@H]1c3cc(c(OC)cc3CCN1C)Oc1c(OC)c(OC)cc3c1[C@H](C2)N(C)CC3,growth,HCT-15 colon,3.41% (active)
same,growth,HT29 colon,-32.7% (active)
same,growth,SNB-75 CNS,-7.64% (active)
same,growth,SNB-19 CNS,57.7%
same,growth,U251 CNS,24.2%
same,growth,PC-3 prostate,28.8%
same,growth,SK-MEL-5 melanoma,21.1%
same,growth,UACC-62 melanoma; 10 µM,103%
same,growth,UACC-62 melanoma; 100 µM,80.7% and 64.2%
same,growth,LOX IMVI melanoma,-43.7% (active)
same,growth,SK-MEL-2 melanoma,131%
same,growth,EKVX NSCLC,80.5%
same,growth,SN12C renal,82.2%
same,growth,UO-31 renal,3.4% (active)
same,growth,TK-10 renal; 10 µM,76.7%
same,growth,TK-10 renal; 100 µM,71.7% and 56.9%
same,growth,CAKI-1 renal,68.9%
same,growth,A498 renal,72.1%
same,growth,CCRF-CEM leukemia,3.76% (active)
same,growth,MOLT-4 leukemia,28.2%
Oc1ccc(Cc2ccccc2Cl)c(O)c1,growth,HCT-15 colon,97.2%
same,growth,HT29 colon,106%
same,growth,SNB-75 CNS,80.5%
same,growth,SNB-19 CNS,100%
same,growth,U251 CNS,96.2%
same,growth,PC-3 prostate,82.5%
same,growth,SK-MEL-5 melanoma,97.7%
same,growth,UACC-62 melanoma; 10 µM unless noted,85.7%
same,growth,LOX IMVI melanoma,86.3%
same,growth,SK-MEL-28 melanoma,110%
same,growth,SK-MEL-2 melanoma,97.8%
same,growth,EKVX NSCLC,96.3%
same,growth,SN12C renal,91.2%
same,growth,UO-31 renal,61.1%
same,growth,TK-10 renal; 10 µM unless noted,103%
same,growth,ACHN renal,92%
same,growth,CAKI-1 renal,91%
same,growth,A498 renal,75.3%
same,growth,CCRF-CEM leukemia,94.1%
same,growth,MOLT-4 leukemia,88.7%
Nc1cc(N)c(N)cc1N,growth,HCT-15 colon,54.2%
same,growth,HT29 colon,82.4%
same,growth,SNB-75 CNS,56.6%
same,growth,SNB-19 CNS,84.5%
same,growth,U251 CNS,15.6%
same,growth,PC-3 prostate,92.7%
same,growth,SK-MEL-5 melanoma,-92.7% (active)
same,growth,UACC-62 melanoma; 10 µM unless noted,-40.3% (active)
same,growth,LOX IMVI melanoma,-93.8% (active)
same,growth,SK-MEL-28 melanoma,78.7%
same,growth,SK-MEL-2 melanoma,-62.5% (active)
same,growth,SN12C renal,-69.7% (active)
same,growth,UO-31 renal,-0.0578% (active)
same,growth,TK-10 renal; 10 µM unless noted,101%
same,growth,CAKI-1 renal,82.5%
same,growth,A498 renal,99.8%
same,growth,CCRF-CEM leukemia,89.6%
same,growth,MOLT-4 leukemia,83.2%
